Among the data in PubChem BioAssay are growth inhibition, inhibition and outcome values, retold here.

What is called inhibition is the drop in the measured response relative to a control, in per cent.

A number with no mark means an inactive call. For some of these results: Measured potencies and affinities stand elsewhere. Activity calls are given as the source filed them. Unless noted, how the calls were made is not given here.

Assay [1] can be described thus: antimalarial activity against Dd2 strain (AID 2302;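 active means growth inhibition above 50% at the single 2 µM test dose, taken to imply half-maximal potency below 2 µM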;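 further: 0% = DMSO untreated growth and 100% = chloroquine plus artemisinin killed control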). The settings on record: P. falciparum Dd2 in RBCs, LDH growth readout, 72 h; at 2 µM; hits give high values.
The nature of assay [2]: HepG2 cytotoxicity, primary screen, cytotoxicity control for P. falciparum antimalarial project, cell-based, ATP luminescence (AID 2303;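 active means inhibition above 50%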;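 further: 0% = DMSO wells and 100% = digitonin-killed cells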). Particulars: HepG2 viability, 24-48 h, at 10 µM, hits give high values.
Assay [3] has as its target L-lactate dehydrogenase (Plasmodium falciparum (isolate CDC / Honduras)) (UniProt Q27743). Nature of the assay: PfLDH activity inhibition – cell lysate, 3D7 strain, counter-screen for P. falciparum growth inhibition project (AID 2304).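 Further: 0% = vehicle and 100% = reference inhibitor.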 Particulars: P. falciparum 3D7 crude extract, LDH APAD/NBT absorbance; at 2 µM; hits give high values. (The purpose of a counterscreen is to sort out artefacts and off-target activity.)

Assay [4] is described as follows: inhibition of 3D7 malaria parasite growth – strain 3D7 (AID 2306).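 Further: 0% = DMSO wells and 100% = chloroquine plus artemisinin control wells.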 The settings on record: P. falciparum 3D7 erythrocytic growth, LDH absorbance, 72 h; at 2 µM; hits give high values.
Assay [5] deals with Calcium-dependent protein kinase 1 (Plasmodium falciparum (isolate 3D7)) (UniProt P62344). Nature of the assay: PfCDPK1 kinase inhibitors, biochemical, TCAMS library (AID 1159585; cut-off not given, nearly all actives have IC50 up to about 0.98 µM;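 further: inhibitors leave more ATP so luminescence rises with inhibition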). Particulars: recombinant PfCDPK1, Kinase-Glo ATP depletion luminescence.
Assay [6] addresses Plasmodium falciparum protein kinase 6 (PK6, PF3D7_1337100) (UniProt Q8IDW1). Nature of the assay: PfPK6 kinase inhibitors, biochemical, TCAMS library (AID 1159586). The settings on record: recombinant PfPK6, Kinase-Glo ATP depletion luminescence. For orientation: Kinase-Glo reads ATP consumption through a luciferase reaction.
The target in assay [7] is Protein kinase 7 (PK7), Plasmodium falciparum 3D7 (PF3D7_0213400) (UniProt Q7YTF7). The experiment in a line: inhibition of Plasmodium PK7 catalytic activity – biochemical, TCAMS antimalarial set, Kinase-Glo luminescence (AID 1159587). Particulars: recombinant PfPK7, Kinase-Glo ATP depletion luminescence.
Assay [8] has as its target Calcium-dependent protein kinase 4 (Plasmodium falciparum (isolate 3D7)) (UniProt Q8IBS5). Nature of the assay: PfCDPK4 kinase inhibitors, biochemical, TCAMS library (AID 1159588; cut-off not given, nearly all actives have IC50 up to about 0.91 µM). Particulars: recombinant PfCDPK4, Kinase-Glo ATP depletion luminescence.

Chain of Calcium-dependent protein kinase 4 (Plasmodium falciparum (isolate 3D7)) (Q8IBS5 whole entry, looked up): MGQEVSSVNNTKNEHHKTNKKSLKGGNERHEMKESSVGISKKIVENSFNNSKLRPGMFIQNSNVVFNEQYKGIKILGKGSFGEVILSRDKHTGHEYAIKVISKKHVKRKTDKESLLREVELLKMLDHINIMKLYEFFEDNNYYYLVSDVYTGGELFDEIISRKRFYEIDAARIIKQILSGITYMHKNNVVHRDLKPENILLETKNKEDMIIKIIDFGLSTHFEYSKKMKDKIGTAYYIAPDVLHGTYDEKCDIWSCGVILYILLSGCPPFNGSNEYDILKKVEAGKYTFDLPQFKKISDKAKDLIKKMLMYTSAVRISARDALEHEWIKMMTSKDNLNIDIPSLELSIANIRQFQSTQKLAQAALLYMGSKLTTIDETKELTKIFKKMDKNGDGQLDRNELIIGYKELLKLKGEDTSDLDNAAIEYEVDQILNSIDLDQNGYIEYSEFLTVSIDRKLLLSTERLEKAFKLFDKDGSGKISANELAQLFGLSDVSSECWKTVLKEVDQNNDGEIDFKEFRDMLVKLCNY
Chain of Protein kinase 7 (PK7), Plasmodium falciparum 3D7 (PF3D7_0213400) (Q7YTF7 1-343): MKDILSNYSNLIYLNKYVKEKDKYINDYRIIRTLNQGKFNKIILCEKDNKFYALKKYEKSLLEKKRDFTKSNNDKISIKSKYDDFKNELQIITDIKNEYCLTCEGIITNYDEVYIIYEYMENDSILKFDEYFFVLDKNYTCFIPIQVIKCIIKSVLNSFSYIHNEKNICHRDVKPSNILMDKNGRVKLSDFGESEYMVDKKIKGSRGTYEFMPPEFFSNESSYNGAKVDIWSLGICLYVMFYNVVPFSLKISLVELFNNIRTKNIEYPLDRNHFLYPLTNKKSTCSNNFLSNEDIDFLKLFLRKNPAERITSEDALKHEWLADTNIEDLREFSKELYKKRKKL
Chain of Calcium-dependent protein kinase 1 (Plasmodium falciparum (isolate 3D7)) (P62344 whole entry, looked up): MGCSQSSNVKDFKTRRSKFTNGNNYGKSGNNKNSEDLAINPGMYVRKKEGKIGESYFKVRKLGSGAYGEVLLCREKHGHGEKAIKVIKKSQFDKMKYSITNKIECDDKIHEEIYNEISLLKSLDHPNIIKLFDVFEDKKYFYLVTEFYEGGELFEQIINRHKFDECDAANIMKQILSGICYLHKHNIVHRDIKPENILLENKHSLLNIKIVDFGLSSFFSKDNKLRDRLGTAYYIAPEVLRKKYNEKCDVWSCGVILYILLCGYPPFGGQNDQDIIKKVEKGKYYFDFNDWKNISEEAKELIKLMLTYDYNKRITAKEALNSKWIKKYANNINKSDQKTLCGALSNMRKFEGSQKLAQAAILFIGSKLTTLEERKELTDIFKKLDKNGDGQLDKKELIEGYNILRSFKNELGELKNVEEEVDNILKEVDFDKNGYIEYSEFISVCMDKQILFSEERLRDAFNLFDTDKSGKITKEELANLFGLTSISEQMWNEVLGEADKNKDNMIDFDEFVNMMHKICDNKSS
Chain of L-lactate dehydrogenase (Plasmodium falciparum (isolate CDC / Honduras)) (Q27743 whole entry, looked up): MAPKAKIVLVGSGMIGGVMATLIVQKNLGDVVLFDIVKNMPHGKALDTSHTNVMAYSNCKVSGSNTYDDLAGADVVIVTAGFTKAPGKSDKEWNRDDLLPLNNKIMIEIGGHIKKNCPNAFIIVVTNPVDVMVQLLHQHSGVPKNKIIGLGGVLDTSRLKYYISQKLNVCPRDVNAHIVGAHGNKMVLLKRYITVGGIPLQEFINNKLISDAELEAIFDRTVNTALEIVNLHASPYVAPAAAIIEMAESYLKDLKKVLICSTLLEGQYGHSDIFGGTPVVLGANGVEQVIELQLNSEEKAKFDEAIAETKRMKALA
Chain of Plasmodium falciparum protein kinase 6 (PK6, PF3D7_1337100) (Q8IDW1 1-305): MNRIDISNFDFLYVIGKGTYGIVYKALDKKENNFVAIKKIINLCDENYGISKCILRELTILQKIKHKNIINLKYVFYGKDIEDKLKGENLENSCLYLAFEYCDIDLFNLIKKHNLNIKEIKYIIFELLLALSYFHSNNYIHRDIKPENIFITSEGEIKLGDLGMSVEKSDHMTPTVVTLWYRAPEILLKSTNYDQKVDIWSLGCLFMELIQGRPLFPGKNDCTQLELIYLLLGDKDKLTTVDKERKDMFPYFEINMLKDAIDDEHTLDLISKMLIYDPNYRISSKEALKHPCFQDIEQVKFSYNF

On to `Cc1c(Oc2ccc(-n3ccnc3)cc2)ncnc1N1CCC2(CC1)CNCc1ccccc12`, for which the growth inhibition in assay [1] was 58% (active); in assay [4] it was 95% (active). Also, the inhibition is 26% in assay [2] and -3% in assay [3]. Also, the result in assay [5], in assay [6], in assay [7] and in assay [8] was inactive.
Take `Cc1ccccc1C1CCN(C2CCC(NC(=O)/C=C/c3cccc(C(F)(F)F)c3)CC2)CC1` (stereo not given): the growth inhibition in assay [1] is 54% (active); in assay [4] it was 100% (active). In addition, the inhibition was 96% (active) in assay [2] and -4% in assay [3]. Besides, the outcome in assay [5], in assay [6], in assay [7] and in assay [8] was inactive.
Regarding `N#Cc1cnc2cc(-c3cnc(CNCCN4CCOCC4)s3)ccc2c1Nc1ccc(Oc2ccccc2)cc1`, the growth inhibition in assay [1] was 83% (active); in assay [4] it was 97% (active). In addition, the inhibition in assay [2] was 30%; in assay [3], 2%. Besides, the result in assay [5], in assay [6], in assay [7] and in assay [8] was inactive.
With `Cn1ccc(-c2cccc(Nc3ccnc4cc(-c5nccs5)ccc34)c2)n1`, the growth inhibition in assay [1] was 94% (active); in assay [4] it was 101% (active). The inhibition in assay [2] was 39%; in assay [3], -1%. Besides, the result in assay [5], in assay [6], in assay [7] and in assay [8] was inactive.
On to `CNc1nc(NN=Cc2cc([N+](=O)[O-])c(Cl)cc2Cl)nc(Nc2cccc(C(F)(F)F)c2)n1`, for which the growth inhibition in assay [1] is 97% (active); in assay [4], 100% (active). For the same compound, the inhibition in assay [2] was 13%; in assay [3] it was 9%. The result in assay [5], in assay [6], in assay [7] and in assay [8] was inactive.
As for `CS(=O)(=O)c1ccc(CNCc2ccc(-c3cccc(-c4nc5ccc(F)cc5[nH]4)c3)cc2)cc1`, the growth inhibition in assay [1] was 74% (active); in assay [4], 102% (active). In addition, the inhibition in assay [2] is 33%; in assay [3], -5%. Moreover, the outcome in assay [5], in assay [6], in assay [7] and in assay [8] was inactive.
On to `C#CCCC(=O)Nc1cccc(-c2cccc(-c3nc4c(C)cccc4[nH]3)c2)c1`, for which the figures for the growth inhibition in assay [1] and in assay [4] were 29% and 97% (active), respectively. For the same compound, the inhibition in assay [2] was 30%; in assay [3] it was -3%. In addition, the outcome in assay [5], in assay [6], in assay [7] and in assay [8] was inactive.
`COc1ccc(CN(C)CCCCc2ccc(NC(=O)COc3cccc4sc5ccccc5c(=O)c34)cc2)cc1OC`: the figures for the growth inhibition in assay [1] and in assay [4] were 84% (active) and 100% (active), respectively. Further, the inhibition in assay [2] is 26%; in assay [3] it was -1%. Further, the result in assay [5], in assay [6], in assay [7] and in assay [8] was inactive.
For the compound `CC(C)n1cc(CN2CCCC(C(=O)Nc3cccc(-c4cc5ccccc5[nH]4)c3)C2)cn1` (stereo not given), the growth inhibition in assay [1] is 65% (active); in assay [4] it was 96% (active). The inhibition was 34% in assay [2] and -3% in assay [3]. In addition, the result in assay [5], in assay [6], in assay [7] and in assay [8] was inactive.
With `Cc1cc(-c2cccc3c(NC(=O)N4CCc5cc6nccc(N7CCN8CCC[C@H]8C7)c6cc54)cccc23)cc(C)n1`, the growth inhibition was 100% (active) in assay [1] and 101% (active) in assay [4]. For the same compound, the results for the inhibition in assay [2] and in assay [3] were 12% and 6%, respectively. Moreover, the result in assay [5], in assay [6], in assay [7] and in assay [8] was inactive.
Turning to `Cc1cccc2[nH]c(-c3ccc(-c4ccc(NC(=O)NCc5ccccc5)cc4)s3)nc12`, the results for the growth inhibition in assay [1] and in assay [4] were 8% and 93% (active), respectively. In addition, the figures for the inhibition in assay [2] and in assay [3] were 79% (active) and 5%, respectively. The result in assay [5], in assay [6], in assay [7] and in assay [8] was inactive.
Turning to `CNC(=O)C1Cc2c([nH]c3ccc(Br)cc23)C2(CCN(CCc3ccccc3)CC2)N1` (stereo not given), the figures for the growth inhibition in assay [1] and in assay [4] were 60% (active) and 101% (active), respectively. Further, the values for the inhibition in assay [2] and in assay [3] were 15% and -2%, respectively. For the same compound, the outcome in assay [5], in assay [6], in assay [7] and in assay [8] was inactive.
As to `CCCCCCCc1c(C)[nH]c2c(OC)cccc2c1=O`, the growth inhibition in assay [1] is 85% (active); in assay [4], 89% (active). Further, the inhibition in assay [2] was -5%; in assay [3], 5%. Moreover, the result in assay [5], in assay [6], in assay [7] and in assay [8] was inactive.
`CN(C)c1ccc(-c2csc(C(=O)NCC3CCN(CC4CCCCC4)C3)c2)cc1` (stereo not given): the growth inhibition in assay [1] was 28%; in assay [4], 86% (active). Also, the inhibition is 35% in assay [2] and 1% in assay [3]. Also, the result in assay [5], in assay [6], in assay [7] and in assay [8] was inactive.
On to `N#Cc1ccccc1C(=O)N(Cc1cncn1Cc1cccc(F)c1)CC1CC1`, for which the growth inhibition in assay [1] was 92% (active); in assay [4] it was 101% (active). Besides, the inhibition in assay [2] was 0%; in assay [3], -1%. Also, the result in assay [5], in assay [6], in assay [7] and in assay [8] was inactive.
For the compound `COc1ccc(OC)c(NC(=O)c2c(-c3c(F)cccc3Cl)noc2C)c1`, the growth inhibition in assay [1] was 25%; in assay [4], 94% (active). Further, the inhibition in assay [2] and in assay [3] was -1% in each case. The result in assay [5], in assay [6], in assay [7] and in assay [8] was inactive.
On to `CC1(C)CCCN(C(=O)c2cccc(-n3nc(-c4ccc(Cl)cc4)cc3N)c2)C1`, for which the growth inhibition in assay [1] was 98% (active); in assay [4] it was 101% (active). The values for the inhibition in assay [2] and in assay [3] were 13% and -2%, respectively. In addition, the result in assay [5], in assay [6], in assay [7] and in assay [8] was inactive.
As for `Cc1ncc([N+](=O)[O-])n1CCOC(=O)NC(Nc1ccc(Br)cc1)C(Cl)(Cl)Cl` (stereo not given), the figures for the growth inhibition in assay [1] and in assay [4] were 102% (active) and 99% (active), respectively. Further, the inhibition was 0% in assay [2] and 5% in assay [3]. In addition, the outcome in assay [5], in assay [6], in assay [7] and in assay [8] was inactive.
In the case of `Clc1cc(Cl)c2cc(CN[C@H]3CCC[C@@H]3CNc3nc4ccccc4[nH]3)[nH]c2c1`, the growth inhibition in assay [1] was 58% (active); in assay [4], 99% (active). In addition, the inhibition in assay [2] was 85% (active); in assay [3], -1%. Besides, the outcome in assay [5], in assay [6], in assay [7] and in assay [8] was inactive.
As for `CCN(CC)CCCN(C(=O)c1cc2c(C)nn(-c3ccccc3)c2s1)c1nc(-c2ccc(OC)cc2)cs1`, the growth inhibition in assay [1] was 32%; in assay [4], 89% (active). Further, the inhibition in assay [2] was 12%; in assay [3], -7%. Also, the result in assay [5], in assay [6], in assay [7] and in assay [8] was inactive.
